This note sets out measurements from paper PMC7826789 (International Journal of Molecular Sciences, 2021).

For one assay, the system named is T1, PIP5K2B.
T1 construct: gene PIP4K2B
Particulars: Compound Concentration (nM):1000.

In another assay the test system is T2, PIP5K2C.
T2 construct: gene PIP4K2C
Particulars: Compound Concentration (nM):1000.

The subject of another assay is T3, PKAC-alpha.
T3 construct: gene PRKACA
The settings on record: Compound Concentration (nM):1000.

The subject of a further assay is T4, PKAC-beta.
T4 construct: gene PRKACB
The settings on record: Compound Concentration (nM):1000.

Another assay relates to PKMYT1. Particulars: Compound Concentration (nM):1000.
The subject of the next assay is PKN1. The settings on record: Compound Concentration (nM):1000.
A further assay deals with PKN2. The settings on record: Compound Concentration (nM):1000.
The next assay deals with PKNB(M.tuberculosis). Particulars: 1 µM.
The subject of the next assay is PLK1. Particulars: Compound Concentration (nM):1000.
Another assay relates to PLK2. The settings on record: Compound Concentration (nM):1000.
Another assay has as its system PLK3. The settings on record: Compound Concentration (nM):1000.
A further assay deals with PLK4. Particulars: Compound Concentration (nM):1000.
The next assay concerns PRKCD. Particulars: Compound Concentration (nM):1000.
In a further assay the test system is PRKCE. Particulars: Compound Concentration (nM):1000.
A further assay has as its system PRKCH. The settings on record: Compound Concentration (nM):1000.
The test system of a further assay is PRKCI. Particulars: Compound Concentration (nM):1000.
The test system of another assay is PRKCQ. Particulars: Compound Concentration (nM):1000.
A further assay deals with PRKD1. The settings on record: Compound Concentration (nM):1000.
Another assay has as its system PRKD2. The settings on record: Compound Concentration (nM):1000.
The next assay relates to PRKD3. The settings on record: Compound Concentration (nM):1000.
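Further: KINOMEscan scanMAX binding as percent activity remaining versus control; lower means stronger binding.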

For the compound `CC1=C(C(=O)Nc2ccc3[nH]ncc3c2)C(c2ccc(Cl)c(Cl)c2)CC(=O)N1` (stereo not drawn) [GSK299115A], the “Percent Control” value in the assay on PIP5K2B was 99%; in the assay with PIP5K2C it was 82%; in the assay with PKAC-alpha, 81%; with PKAC-beta it was 63%; in the assay on PKMYT1, 77%; in the assay on PKN1 it was 39%. In addition, the “Percent Control” value in the assay on PKN2 is listed as 65%; in the assay on PKNB(M.tuberculosis), 85%; with PLK1, 70%; in the assay on PLK2, 100%; with PLK3, 84%; in the assay on PLK4, 87%. In addition, the “Percent Control” value in the assay on PRKCD was 100%; with PRKCE, 94%; in the assay with PRKCH, 100%; in the assay on PRKCI, 91%; in the assay with PRKCQ, 95%; in the assay on PRKD1 it was 100%. Moreover, the “Percent Control” value in the assay on PRKD2 is 85%; in the assay on PRKD3, 47%.
For the compound `CN(C)c1cc2c(Nc3ccc4c(cnn4Cc4ccccc4)c3)ncnc2cn1` [GW282974X], the “Percent Control” value is 100% with PIP5K2B; 100% with PIP5K2C; 100% in the assay with PKAC-alpha; 95% in the assay with PKAC-beta; 73% with PKMYT1; 90% in the assay with PKN1. In addition, the “Percent Control” value stood at 88% in the assay on PKN2; 68% in the assay on PKNB(M.tuberculosis); 71% in the assay with PLK1; 100% with PLK2; 100% in the assay on PLK3; 66% in the assay on PLK4. Further, the “Percent Control” value in the assay on PRKCD was 100%; with PRKCE, 100%; in the assay on PRKCH, 97%; in the assay on PRKCI, 88%; with PRKCQ, 100%; in the assay on PRKD1, 100%. Besides, the “Percent Control” value was 95% in the assay on PRKD2 and 89% in the assay on PRKD3.
Consider `COc1ccc2cc(-c3c(-c4ccncc4)nc(-c4ccc(S(C)(=O)=O)cc4C)n3C)ccc2c1` [SB-633825], for which the “Percent Control” value with PIP5K2B was 83%; with PIP5K2C, 73%; in the assay with PKAC-alpha it was 96%; in the assay on PKAC-beta it was 65%; in the assay with PKMYT1, 89%; with PKN1, 86%. Also, the “Percent Control” value in the assay on PKN2 came out at 100%; in the assay with PKNB(M.tuberculosis) it was 83%; with PLK1, 63%; in the assay on PLK2, 89%; with PLK3, 67%; in the assay with PLK4, 85%. The “Percent Control” value in the assay with PRKCD was 91%; with PRKCE, 90%; in the assay with PRKCH, 100%; in the assay on PRKCI, 68%; with PRKCQ it was 59%; in the assay on PRKD1 it was 84%. For the same compound, the entries for the “Percent Control” value in the assay on PRKD2 and in the assay with PRKD3 were 100% and 29%, respectively.
Regarding `COc1cc(N2CCN(C(C)C)CC2)ccc1Nc1nc(Nc2ccc(F)cc2C(=O)NC[C@@H](O)CO)c2cc[nH]c2n1` [GSK1392956A], the “Percent Control” value in the assay with PIP5K2B is 100%; in the assay with PIP5K2C, 94%; with PKAC-alpha, 100%; in the assay on PKAC-beta, 100%; with PKMYT1, 100%; in the assay on PKN1 it was 100%. Further, the “Percent Control” value worked out at 100% in the assay with PKN2; 99% in the assay on PKNB(M.tuberculosis); 6.3% in the assay with PLK1; 100% with PLK2; 96% with PLK3; 41% in the assay on PLK4. For the same compound, the “Percent Control” value is 100% with PRKCD; 100% with PRKCE; 100% in the assay on PRKCH; 97% in the assay on PRKCI; 95% with PRKCQ; 79% in the assay on PRKD1. In addition, the “Percent Control” value with PRKD2 was 57%; with PRKD3 it was 49%.
As for `CN(C)CCNC(=O)Nc1ccc(N(C)c2ccnc(Nc3ccc(CS(C)(=O)=O)cc3)n2)cc1.Cl` [GW830900A], the “Percent Control” value in the assay on PIP5K2B was 33%; with PIP5K2C, 3.7%; in the assay with PKAC-alpha it was 100%; with PKAC-beta, 100%; in the assay with PKMYT1 it was 100%; in the assay with PKN1, 83%. Besides, the “Percent Control” value in the assay with PKN2 was 64%; with PKNB(M.tuberculosis) it was 94%; in the assay with PLK1 it was 86%; with PLK2, 100%; in the assay on PLK3, 90%; with PLK4 it was 24%. For the same compound, the “Percent Control” value with PRKCD was 100%; in the assay with PRKCE it was 100%; in the assay with PRKCH, 100%; in the assay with PRKCI, 85%; with PRKCQ, 100%; in the assay with PRKD1, 100%. The “Percent Control” value in the assay with PRKD2 and with PRKD3 was 100% in each case.
Regarding `COc1cc2ncn(-c3cc(O[C@H](C)c4ccccc4Cl)c(C(N)=O)s3)c2cc1OC` [GSK237701A], the “Percent Control” value in the assay on PIP5K2B was 15%; with PIP5K2C, 20%; in the assay with PKAC-alpha, 100%; in the assay with PKAC-beta, 96%; with PKMYT1, 100%; in the assay on PKN1, 100%. The “Percent Control” value with PKN2 is recorded as 83%; in the assay with PKNB(M.tuberculosis) it was 62%; in the assay with PLK2, 1.8%; with PLK3, 2%; in the assay on PLK4, 30%; in the assay with PRKCD it was 100%. In addition, the “Percent Control” value in the assay on PRKCE is 91%; in the assay on PRKCH it was 100%; in the assay with PRKCI, 78%; in the assay with PRKCQ, 100%; in the assay with PRKD1 it was 100%; in the assay with PRKD2 it was 100%. Moreover, the “Percent Control” value with PRKD3 is on record as 49%.
For `O=C1Nc2ccc(C(=O)c3ccco3)cc2C1=Cc1cc(Cl)c(O)c(Cl)c1` [GW406108X], the “Percent Control” value in the assay on PIP5K2B is 95%; with PIP5K2C, 65%; in the assay with PKAC-alpha it was 100%; in the assay on PKAC-beta it was 100%; with PKMYT1 it was 100%; in the assay on PKN1, 83%. In addition, the “Percent Control” value was determined as 63% in the assay on PKN2; 90% with PKNB(M.tuberculosis); 49% in the assay on PLK1; 27% in the assay with PLK2; 37% in the assay on PLK3; 63% with PLK4. The “Percent Control” value in the assay with PRKCD, in the assay on PRKCE, with PRKCH, in the assay on PRKCI, in the assay with PRKCQ and in the assay on PRKD1 was 100% in each case. In addition, the “Percent Control” value in the assay with PRKD2 and in the assay on PRKD3 was 100% throughout.
With `C/C(Nc1ccc(S(N)(=O)=O)cc1)=C1/C(=O)Nc2ccccc21` [GW335962X], the “Percent Control” value in the assay on PIP5K2B is 100%; with PIP5K2C it was 93%; with PKAC-alpha it was 100%; with PKAC-beta, 87%; in the assay with PKMYT1, 91%; in the assay on PKN1, 83%. The “Percent Control” value with PKN2 is 74%; in the assay with PKNB(M.tuberculosis), 83%; in the assay with PLK1, 90%; in the assay on PLK2 it was 87%; in the assay on PLK3, 83%; with PLK4 it was 74%. For the same compound, the “Percent Control” value is 95% with PRKCD; 96% with PRKCE; 100% with PRKCH; 100% in the assay on PRKCI; 81% with PRKCQ; 100% in the assay with PRKD1. In addition, the “Percent Control” value in the assay on PRKD2 was 100%; in the assay with PRKD3 it was 86%.
In the case of `C[C@@H](Oc1cc(-n2cnc3ccc(OC4CCN(C)CC4)cc32)sc1C(N)=O)c1ccccc1Cl` [GSK579289A], the “Percent Control” value with PIP5K2B was 52%; in the assay with PIP5K2C, 75%; in the assay on PKAC-alpha it was 100%; with PKAC-beta it was 100%; in the assay on PKMYT1, 81%; in the assay with PKN1, 72%. Also, the “Percent Control” value is on record as 57% in the assay on PKN2; 35% in the assay with PKNB(M.tuberculosis); 13% with PLK2; 19% with PLK3; 78% in the assay on PLK4; 66% in the assay with PRKCD. In addition, the “Percent Control” value in the assay on PRKCE is 100%; with PRKCH it was 100%; in the assay on PRKCI it was 43%; with PRKCQ it was 58%; in the assay with PRKD1, 100%; in the assay on PRKD2, 84%. The “Percent Control” value in the assay with PRKD3 turned out to be 70%.
For `NS(=O)(=O)c1ccc(N/N=C2\C(=O)Nc3ccc(-c4cnco4)cc32)cc1` [GW276655], the “Percent Control” value in the assay with PIP5K2B is 69%; in the assay with PIP5K2C it was 100%; with PKAC-alpha it was 88%; in the assay on PKAC-beta, 94%; in the assay with PKMYT1, 95%; with PKN1 it was 100%. Further, the “Percent Control” value with PKN2 is on record as 87%; with PKNB(M.tuberculosis), 78%; in the assay on PLK1, 77%; in the assay on PLK2, 83%; in the assay on PLK3, 76%; with PLK4, 60%. Besides, the “Percent Control” value with PRKCD is 75%; in the assay with PRKCE, 100%; with PRKCH, 100%; in the assay on PRKCI, 54%; with PRKCQ it was 81%; in the assay on PRKD1, 100%. For the same compound, the “Percent Control” value in the assay on PRKD2 is 94%; in the assay with PRKD3, 100%.
